D2 antag – HTS Assay for Allosteric Antagonists of the Human D2 Dopamine Receptor: Primary Screen for Antagonists; D(2) dopamine receptor (Homo sapiens), P14416; HEK293 TREx D2 cells, calcium flux, dopamine EC80; inhibition, % at 10 µM; 2% of 340,000 active; AID 485344, 2010; in the data active = inhibition above about 30%; inactive = below that, where a call was filed; also: 0% is about no effect
Target sequence (P14416 whole entry, looked up): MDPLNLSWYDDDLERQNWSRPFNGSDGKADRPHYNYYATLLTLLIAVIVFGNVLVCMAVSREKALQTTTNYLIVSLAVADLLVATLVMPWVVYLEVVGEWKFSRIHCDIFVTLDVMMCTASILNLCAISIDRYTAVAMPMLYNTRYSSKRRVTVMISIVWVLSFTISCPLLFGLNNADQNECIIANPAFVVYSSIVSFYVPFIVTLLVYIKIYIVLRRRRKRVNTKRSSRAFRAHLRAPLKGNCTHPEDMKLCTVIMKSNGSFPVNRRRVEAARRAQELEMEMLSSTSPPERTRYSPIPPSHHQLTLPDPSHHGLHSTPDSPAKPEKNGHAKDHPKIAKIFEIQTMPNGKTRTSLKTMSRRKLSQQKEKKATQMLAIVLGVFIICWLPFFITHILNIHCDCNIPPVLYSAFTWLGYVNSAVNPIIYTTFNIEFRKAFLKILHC
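Measurement of antagonist activity uses fluorescent calcium dye in inducible HEK293 T-REx D2 cells: 10 s baseline, compound addition with 180 s read, EC80 dopamine addition with a further 180 s read.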
D2 PAM-1 – HTS Assay for Positive Allosteric Modulators of the Human D2 Dopamine Receptor: Primary Screen for Potentiators; AID 485347, 2010; potentiation, % at 10 µM; HEK293 T-REx D2, calcium flux, EC20 dopamine potentiation; 0.34% of 340,000 active; D(2) dopamine receptor (Homo sapiens), P14416;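 active = potentiation over 3 SD above the plate norm, cut at about 30% in these data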; also: 0% is about no effect
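Potentiation of an EC20 dopamine calcium response is measured in a force-coupled, tetracycline-inducible Hek293 Trex D2 line. Compound-only kinetic reads over 180 s flag agonists before dopamine addition.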
D2 ag-1 – HTS Assay for Allosteric Agonists of the Human D2 Dopamine Receptor: Primary Screen for Agonists | 0.53% of 340,000 active | activation, % at 2 µM | HEK293 T-REx D2 cells, calcium flux agonist mode | D(2) dopamine receptor (Homo sapiens), P14416 | AID 485358, 2010;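 active = activation over 3 SD above normal in the single-dose calcium agonist read, cut at about 30% in these data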; also: 0% is about no effect
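Agonism scored from kinetic calcium signal (1 read/sec, 180 s) following compound pin transfer, after a 10 s baseline. Cells: HEK293 Trex line expressing inducible D2 receptor coupled to calcium, dye-loaded after overnight culture at 30 C.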
D2 ag-2 – Beta-Arrestin HTS for Positive Allosteric Modulators of the Human D2 Dopamine Receptor: Agonists; D(2) dopamine receptor (Homo sapiens), P14416; DiscoveRx PathHunter D2 beta-arrestin, luminescence, 90 min; 100% = 57 uM dopamine signal; activation, % (concentration not given with the values); 0.084% of 360,000 active; in the data active = activation above about 40%; inconclusive = between about 15% and that limit
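Agonist mode: compounds alone added to overnight-plated D2 PathHunter cells for 90 min at 37 C, with 57 uM final dopamine (EC100) defining full response. Beta-arrestin recruitment detected by chemiluminescent reagent, read after 1 h at ambient temperature.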
D2 PAM-2 – Beta-Arrestin HTS for Positive Allosteric Modulators of the Human D2 Dopamine Receptor: Potentiators; D(2) dopamine receptor (Homo sapiens), P14416; DiscoveRx D2 beta-arrestin cells, luminescence, 90 min; 100% = 57 uM dopamine signal; potentiation, % (test concentration not listed); 0.23% of 360,000 active; in the data active = potentiation above about 50%; inconclusive = mostly about 30% to 49%
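PathHunter D2 cells, attached overnight at 37 deg C, received compound in DMSO plus dopamine at EC20 (50 nM final) for 90 min at 37 deg C. Beta-arrestin recruitment was read as luminescence after 1 h with detection reagent at ambient temperature.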
* hit, by the source's call; ? = inconclusive; nt = not tested or not shown. Shown are actives, neighbours in structure and some others; about 2.4% of the full set was active somewhere.

SMILES	D2 antag	D2 PAM-1	D2 ag-1	D2 ag-2	D2 PAM-2
Cc1cc(S(=O)(=O)N2CCN=C2c2ccccc2)c(Cl)cc1Cl	-1	-9	30*	-1	18
CC(C)(C)NC(=O)c1ccc2c(c1)N(CC(=O)NC1CCCC1)C(=O)C(C)(C)O2	53*	-29	-1	-1	-20
Cc1cc2c(cc1S(=O)(=O)Nc1cccc(Cl)c1C)OCCN2C	nt	3	-1	nt	nt
COc1cccc(N=c2oc3cc(O)ccc3cc2C(=O)NCC2CCCO2)c1 (stereo not given)	1	10	0	-1	-4
Cc1cc(C)cc(Nc2cc(C(=O)NC3CCC(C)CC3)c3ccccc3n2)c1 (stereo not given)	nt	0	0	nt	nt
CCCCn1c(=O)c2c(nc3n2CCCN3Cc2ccccc2)n(C)c1=O	34*	8	6	0	0
COC1=CC(=Cc2c(N)n3nc(CC(=O)N4CCCCC4)sc3nc2=O)C=C(OC)C1=O	-2	7	70*	-3	2
CC(C)(C)CC(=O)Nc1cc2c3c(c1)CCC(=O)N3CCC2	35*	3	0	-1	-10
CC(=O)C1=C(C)NC(C)=C(C(C)=O)C1c1ccccc1	-1	4	0	41*	8
O=C(CN1C(=O)c2ccc([N+](=O)[O-])cc2C1=O)NCc1ccc(C(=O)O)cc1	4	0	1	9	51*
CCN(C(=O)c1ccc2c(c1)OCO2)C1CCS(=O)(=O)C1 (stereo not given)	39*	-18	1	-2	-15
O=C(CN1CCc2ccccc2C1)N1CCN(S(=O)(=O)c2ccccc2)CC1	7	-11	35*	6	-5
Cc1cccc(NC(=O)CSc2cn(CC(=O)N3CCOCC3)c3ccccc23)c1C	nt	3	0	nt	nt
COc1ccccc1C(=O)Oc1c(Sc2ccccc2)c(C)nn1C(C)(C)C	nt	0	1	nt	nt
O=C(NCc1ccccc1Cl)C(=O)NCC(c1ccco1)S(=O)(=O)c1cccs1 (stereo not given)	nt	7	0	nt	nt
COc1ccc(/C=C/c2nc(C#N)c(N3CCCCC3)o2)cc1OC	nt	15	1	nt	nt
COc1ccccc1N1CCN(Cc2cc(=O)n3ccsc3n2)CC1	-3	41*	0	-1	-49
CCCCC1=CC2=C(c3ccco3)C(=O)C(C)(OC(=O)c3ccc(OC)cc3)C(=O)C2=CN1Cc1ccccc1 (stereo not given)	5	-7	0	3	10
O=C(ONC1=NCCCCC1)c1cccc([N+](=O)[O-])c1	-5	0	0	8	55*
CC1CCCN(CCCNC(=O)c2ccc3c(c2)N(Cc2ccc(F)cc2)C(=O)c2ccccc2S3=O)C1 (stereo not given)	74*	-19	2	-9	-39
CC(C)N(C(=O)N1CCN(c2ccnc3cc(Cl)ccc23)CC1)C(C)C	31*	-8	-1	3	12
N#Cc1cnn(-c2ccccc2)c1NC(=O)c1ccccc1F	14	80*	0	7	-2
Cc1ccc(NC(=O)CCNCc2ccco2)cc1S(=O)(=O)N(C)C	34*	-10	-6	2	-21
Oc1sc(C=Nc2ccccc2)c2ccccc12	-11	-2	36*	6	24
Cc1cc(C)c2nc(-c3ccccn3)cc(C(=O)NCc3cc(C)n(C)n3)c2c1	35*	-13	0	-4	5
SMILES	D2 antag	D2 PAM-1	D2 ag-1	D2 ag-2	D2 PAM-2
COC(=O)c1ccc(NC(=O)CC2C(=O)N(c3ccc(Cl)cc3)C(=O)N2Cc2ccco2)cc1 (stereo not given)	nt	-3	1	nt	nt
COc1ccc(N=Nc2nc3cc(Br)c(Br)cc3n2C)c(OC)c1	0	-2	33*	-1	-11
Cc1c(CN2CCCCC2)c(O)n(CCCO)c(=O)c1C#N	9	6	2	4	10
CCCCn1c(C2CC(=O)N(c3ccc(OCC)cc3)C2)nc2ccccc21 (stereo not given)	nt	-4	4	nt	nt
CCCC[n+]1ccn(-c2nc3ccccc3nc2[N-]S(=O)(=O)c2ccc(C)cc2)c1	15	-5	-1	2	-10
Nc1c(C(=O)c2ccccc2)sc2nsc(SCCN3CCCC3)c12	9	-14	37*	-2	-15
C/C(CC(=O)Nc1ccc2c(c1)OCCO2)=N\NC(=O)C(=O)Nc1ccccc1C	32*	-6	-1	-4	-4
COc1ccc(NC(=O)Cn2ccn(Cc3ccccc3)c(=O)c2=O)cc1Cl	nt	-11	1	nt	nt
COc1ccc2c(CNCc3ccc(Cl)cc3)c(C(=O)O)n(Cc3ccccc3C)c2c1	nt	-18	1	nt	nt
COc1ccc(C)cc1-n1nnc(C(=O)Nc2cccc(SC)c2)c1C	nt	2	1	nt	nt
CCCCOc1ccc(C(=O)N(C)CC(=O)Nc2ccc(C)cc2)cc1	55*	0	-1	-2	-12
O=C1COc2ccc(C(=O)COC(=O)c3ccccc3[N+](=O)[O-])cc2N1	nt	0	nt	2	-12
COc1cccc(CN2CCN(C(=O)c3cccc(OC)c3)CC2)c1	4	2	0	-5	-18
COc1ccc(CNC(=O)CCC(=O)N2CCSc3ccccc32)cc1	nt	-7	0	nt	nt
N/C(=N\OC(=O)c1cccs1)c1cccnc1	-18	18	1	?	?
Cc1ccc(-n2cnc3cc(C(=O)NCc4ccc(F)cc4)ccc32)c(C)c1	nt	-14	nt	nt	nt
Cc1c(Cl)cccc1NC(=O)Nc1ccc2snnc2c1	nt	16	nt	nt	nt
Cc1ccc(-n2c(CNc3ccc(F)cc3)nnc2SCC(=O)NCc2ccco2)cc1	34*	18	0	-4	-10
O=C(CCN1CCN(C(c2ccccc2)c2ccccc2)CC1)N/N=C/c1ccc(O)cc1	-11	-19	-3	-3	-27
Cc1nn(-c2ccccc2)c(Cl)c1/C=N/NC(=O)CNC(=O)c1ccccc1Cl	46*	-12	0	-6	-13
COc1ccccc1NC(=O)N1CCN(c2ccccc2F)CC1	nt	nt	nt	-1	-12
CCN(CC)C(=O)N1c2ccccc2C=Cc2ccccc21	-4	-2	0	-3	0
N#CCCN1CCN(Cc2cc(-c3ccccc3)ccc2O)CC1	65*	-30	0	-1	-10
Cc1ccccc1/C(N)=N/OC(=O)/C=C/c1ccccc1	7	0	0	?	87*

Bioassay records deposited in PubChem BioAssay by National Center for Advancing Translational Sciences (NCATS).
